For 15 compounds, Potency and outcome results are on record in PubChem BioAssay (NCATS).

Results filed as inconclusive are left out. Entries that show only a call come without a potency. The source made the active and inactive calls. Calls come from the whole dose curve; as a rule, active = well fitted curve in the direction sought with a large enough effect; inconclusive = small, poorly fitted or top-dose-only effect, or another doubt; inactive = no such curve, though single readings can be large; an effect the other way counts as inactive or inconclusive.

One experiment is described as follows: MultiTox-Fluor Cytotoxicity Assay - LYMP1-001 - Dead Cells (AID 946). Note: potency is the fitted concentration of half-maximal effect. As to conditions: LYMP1-001 lymphoblastoid cells, dead-cell protease fluorescence; series mostly up to 92.2 µM. In short, it runs like this: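 Seed 2500 LYMP1-001 cells/well, incubate 5 hr at 37 C; add compound, 16 hr at 37 C; add MultiTox-Fluor reagent, 60 min RT; read dead-cell fluorescence Ex/Em=485/520. Normalize to DMSO and 15 uM tetraoctylammonium bromide.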
Turning to `CCNc1nc(Cl)nc(NC(C)C)n1`, the Potency entry was “inactive”.

For `O=C(O)COc1ccc(Cl)cc1Cl`, the Potency result was “inactive”.

`COC(=O)NC(=S)Nc1ccccc1NC(=S)NC(=O)OC`: the Potency entry is “inactive”.

For the compound `C/C=C/c1ccc2c(c1)OCO2`, the Potency entry was “inactive”.

Consider `C=CCc1ccc(OC)cc1`, for which the Potency entry was “inactive”.

On to `ClC1=C(Cl)C2(Cl)C3C(Cl)C=CC3C1(Cl)C2(Cl)Cl` (configuration not stated), for which the Potency was 50.1 µM (active).

Consider `CNC(=O)O/N=C/C(C)(C)SC`, for which the Potency result is “inactive”.

For `c1ccc(N=Nc2ccccc2)cc1`, the Potency result is “inactive”.

The nature of another experiment: MultiTox-Fluor Cytotoxicity Assay - LYMP1-001 - Live Cells (AID 947). Note: potency is the fitted concentration of half-maximal effect. As to conditions: LYMP1-001 lymphoblastoid cells, live-cell protease fluorescence viability; series mostly up to 92.2 µM.
In the case of `CCNc1nc(Cl)nc(NC(C)C)n1`, the Potency result is “inactive”.

In the case of `ClC1=C(Cl)C2(Cl)C3C4CC(C5OC45)C3C1(Cl)C2(Cl)Cl` (configuration not stated), the Potency was 15.8 µM (active).

Regarding `CCOCN(C(=O)CCl)c1c(C)cccc1CC`, the Potency entry was “inactive”.

Consider `ClC(Cl)=C(c1ccc(Cl)cc1)c1ccc(Cl)cc1`, for which the Potency result is “inactive”.

Regarding `O=C(O)COc1ccc(Cl)cc1Cl`, the Potency result is “inactive”.

In the case of `COC(=O)NC(=S)Nc1ccccc1NC(=S)NC(=O)OC`, the Potency entry is “inactive”.

Regarding `C/C=C/c1ccc2c(c1)OCO2`, the Potency result was “inactive”.

Take `COP(=S)(OC)Oc1ccc([N+](=O)[O-])cc1`: the Potency result is “inactive”.

Turning to `C=CCc1ccc(OC)cc1`, the Potency entry was “inactive”.

As to `CNC(=O)O/N=C/C(C)(C)SC`, the Potency result was “inactive”.

Regarding `CCc1cccc(CC)c1N(COC)C(=O)CCl`, the Potency entry was “inactive”.

The nature of a further experiment: Cell Viability - LYMP1-002 - Assay at 16 hr (AID 948). Note: potency is the fitted concentration of half-maximal effect. The conditions noted are these: LYMP1-002 lymphoblastoid cell viability; series mostly up to 92.2 µM. Summed up: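 LYMP1-002 human lymphoblastoid cells, 2500/well, were treated with compounds for 16 hr at 37 C in complete medium. Viability was read as intracellular ATP by CellTiter-Glo luminescence, and AC50 was derived from a Hill fit to concentration-response data.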
Regarding `CCNc1nc(Cl)nc(NC(C)C)n1`, the Potency entry was “inactive”.

Consider `ClC1=C(Cl)C2(Cl)C3C4CC(C5OC45)C3C1(Cl)C2(Cl)Cl` (configuration not stated), for which the Potency is 12.6 µM (active).

As to `CCOCN(C(=O)CCl)c1c(C)cccc1CC`, the Potency entry is “inactive”.

For the compound `ClC(Cl)=C(c1ccc(Cl)cc1)c1ccc(Cl)cc1`, the Potency result was “inactive”.

For the compound `O=C(O)COc1ccc(Cl)cc1Cl`, the Potency entry is “inactive”.

Turning to `COC(=O)NC(=S)Nc1ccccc1NC(=S)NC(=O)OC`, the Potency result is “inactive”.

For the compound `C/C=C/c1ccc2c(c1)OCO2`, the Potency result is “inactive”.

Take `COP(=S)(OC)Oc1ccc([N+](=O)[O-])cc1`: the Potency entry is “inactive”.

As to `C=CCc1ccc(OC)cc1`, the Potency result was “inactive”.

`CNC(=O)O/N=C/C(C)(C)SC`: the Potency result is “inactive”.

Take `c1ccc(N=Nc2ccccc2)cc1`: the Potency entry is “inactive”.

On to `CCc1cccc(CC)c1N(COC)C(=O)CCl`, for which the Potency entry is “inactive”.

A further experiment is described as follows: MultiTox-Fluor Cytotoxicity Assay - LYMP1-002 - Live Cells (AID 955). As to conditions: LYMP1-002 lymphoblastoid live-cell protease fluorescence viability; series mostly up to 46.1 µM. Summed up:
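Human lymphoblastoid LYMP1-002 cells, 2500/well in complete medium, rested 5 hr at 37 C, then exposed to compounds for 16 hr at 37 C. Live-cell protease cleavage of GF-AFC read by fluorescence (Ex/Em 405/510) after 60 min at room temperature; AC50 from Hill fits.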
Take `CCNc1nc(Cl)nc(NC(C)C)n1`: the compound was classed as inactive.

Turning to `CCOCN(C(=O)CCl)c1c(C)cccc1CC`, the call was inactive.

As for `ClC(Cl)=C(c1ccc(Cl)cc1)c1ccc(Cl)cc1`, the compound was called inactive.

In the case of `ClC1=C(Cl)C2(Cl)C3C4C=CC(C4)C3C1(Cl)C2(Cl)Cl` (configuration not stated), the result was inactive.

With `O=C(O)COc1ccc(Cl)cc1Cl`, the result was inactive.

For the compound `COC(=O)NC(=S)Nc1ccccc1NC(=S)NC(=O)OC`, the outcome was inactive.

For the compound `C/C=C/c1ccc2c(c1)OCO2`, the compound was called inactive.

Regarding `COP(=S)(OC)Oc1ccc([N+](=O)[O-])cc1`, the result was inactive.

Regarding `O=S1OCC2C(CO1)C1(Cl)C(Cl)=C(Cl)C2(Cl)C1(Cl)Cl` (configuration not stated), the outcome was inactive.

As for `C=CCc1ccc(OC)cc1`, the compound was called inactive.

Regarding `ClC1=C(Cl)C2(Cl)C3C(Cl)C=CC3C1(Cl)C2(Cl)Cl` (configuration not stated), the result was inactive.

In the case of `CNC(=O)O/N=C/C(C)(C)SC`, the call was inactive.

For the compound `c1ccc(N=Nc2ccccc2)cc1`, the compound was classed as inactive.

Take `CCc1cccc(CC)c1N(COC)C(=O)CCl`: the result was inactive.

A short description of a further experiment: MultiTox-Fluor Cytotoxicity Assay - LYMP1-002 - Dead Cells (AID 960). Note: nearly all actives have a fitted effect of over 60% in size. Note: potency is the fitted concentration of half-maximal effect. As to conditions: LYMP1-002 lymphoblastoid cells, dead-cell protease fluorescence; series mostly up to 46.1 µM. Summed up: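 Human lymphoblastoid cells (LYMP1-002), 2500/well in complete medium, were exposed to compounds for 16 hr at 37 C. Dead-cell protease activity was read as bis-AAF-R110 fluorescence (Ex/Em 485/520), normalized to DMSO and 15 uM tetraoctylammonium bromide; AC50 from Hill fits.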
As for `CCNc1nc(Cl)nc(NC(C)C)n1`, the Potency result is “inactive”.

Regarding `ClC1=C(Cl)C2(Cl)C3C4CC(C5OC45)C3C1(Cl)C2(Cl)Cl` (configuration not stated), the Potency is 20 µM (active).

Regarding `ClC(Cl)=C(c1ccc(Cl)cc1)c1ccc(Cl)cc1`, the Potency entry is “inactive”.

On to `O=C(O)COc1ccc(Cl)cc1Cl`, for which the Potency result was “inactive”.

On to `COC(=O)NC(=S)Nc1ccccc1NC(=S)NC(=O)OC`, for which the Potency result is “inactive”.

Consider `C/C=C/c1ccc2c(c1)OCO2`, for which the Potency entry is “inactive”.

Regarding `COP(=S)(OC)Oc1ccc([N+](=O)[O-])cc1`, the Potency result was “inactive”.

With `O=S1OCC2C(CO1)C1(Cl)C(Cl)=C(Cl)C2(Cl)C1(Cl)Cl` (configuration not stated), the Potency was 25.1 µM (active).

Regarding `C=CCc1ccc(OC)cc1`, the Potency result was “inactive”.

Turning to `CNC(=O)O/N=C/C(C)(C)SC`, the Potency result was “inactive”.

Consider `c1ccc(N=Nc2ccccc2)cc1`, for which the Potency result was “inactive”.

As to `CCc1cccc(CC)c1N(COC)C(=O)CCl`, the Potency entry was “inactive”.

Another experiment can be described thus: MultiTox-Fluor Cytotoxicity Assay - LYMP1-003 - Dead Cells (AID 961). Note: nearly all actives have a fitted effect of over 70% in size. Note: potency is the fitted concentration of half-maximal effect. As to conditions: LYMP1-003 lymphoblastoid cells, dead-cell protease fluorescence; series mostly up to 92.2 µM. In short, it runs like this: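 LYMP1-003 lymphoblastoid, 2500 cells/well, 5 hr settle then 16 hr cpd at 37 C; MultiTox-Fluor reagent 60 min RT; Ex/Em 485/520 dead-cell signal; norm. DMSO = 0%, 15 uM tetraoctylammonium bromide = 100%; Hill AC50.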
Turning to `CCNc1nc(Cl)nc(NC(C)C)n1`, the Potency entry was “inactive”.

Take `ClC1=C(Cl)C2(Cl)C3C4CC(C5OC45)C3C1(Cl)C2(Cl)Cl` (configuration not stated): the Potency is 10 µM (active).

Take `ClC(Cl)=C(c1ccc(Cl)cc1)c1ccc(Cl)cc1`: the Potency result is “inactive”.

With `ClC1=C(Cl)C2(Cl)C3C4C=CC(C4)C3C1(Cl)C2(Cl)Cl` (configuration not stated), the Potency was 39.8 µM (active).

For the compound `O=C(O)COc1ccc(Cl)cc1Cl`, the Potency result is “inactive”.

As to `COC(=O)NC(=S)Nc1ccccc1NC(=S)NC(=O)OC`, the Potency result is “inactive”.

For `C/C=C/c1ccc2c(c1)OCO2`, the Potency result is “inactive”.

With `COP(=S)(OC)Oc1ccc([N+](=O)[O-])cc1`, the Potency result is “inactive”.

`C=CCc1ccc(OC)cc1`: the Potency entry was “inactive”.

`ClC1=C(Cl)C2(Cl)C3C(Cl)C=CC3C1(Cl)C2(Cl)Cl` (configuration not stated): the Potency is 39.8 µM (active).

Take `CNC(=O)O/N=C/C(C)(C)SC`: the Potency result was “inactive”.

In the case of `c1ccc(N=Nc2ccccc2)cc1`, the Potency entry was “inactive”.

For `CCc1cccc(CC)c1N(COC)C(=O)CCl`, the Potency result is “inactive”.

A short description of a further experiment: MultiTox-Fluor Cytotoxicity Assay - LYMP1-003 - Live Cells (AID 962). Note: potency is the fitted concentration of half-maximal effect. As to conditions: LYMP1-003 lymphoblastoid cells, MultiTox-Fluor live-cell protease fluorescence; series mostly up to 92.2 µM. In short, it runs like this:
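LYMP1-003 human lymphoblastoid cells (2500/well) in complete medium were preincubated 5 hr at 37 C, then exposed to compounds for 16 hr at 37 C. Live-cell protease cleavage of GF-AFC read by fluorescence (Ex/Em 405/510); AC50 from Hill fits.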
With `CCNc1nc(Cl)nc(NC(C)C)n1`, the Potency result is “inactive”.

In the case of `ClC1=C(Cl)C2(Cl)C3C4CC(C5OC45)C3C1(Cl)C2(Cl)Cl` (configuration not stated), the Potency was 12.6 µM (active).

Turning to `CCOCN(C(=O)CCl)c1c(C)cccc1CC`, the Potency result is “inactive”.

For `ClC(Cl)=C(c1ccc(Cl)cc1)c1ccc(Cl)cc1`, the Potency result is “inactive”.

For `O=C(O)COc1ccc(Cl)cc1Cl`, the Potency entry is “inactive”.

As for `COC(=O)NC(=S)Nc1ccccc1NC(=S)NC(=O)OC`, the Potency entry is “inactive”.

Turning to `C/C=C/c1ccc2c(c1)OCO2`, the Potency result is “inactive”.

Take `COP(=S)(OC)Oc1ccc([N+](=O)[O-])cc1`: the Potency result is “inactive”.

Regarding `C=CCc1ccc(OC)cc1`, the Potency entry was “inactive”.

As for `CNC(=O)O/N=C/C(C)(C)SC`, the Potency result is “inactive”.

For `c1ccc(N=Nc2ccccc2)cc1`, the Potency result was “inactive”.

For `CCc1cccc(CC)c1N(COC)C(=O)CCl`, the Potency result is “inactive”.
